Results on 85 molecules are retold here after PubChem BioAssay AID602399 (Sanford-Burnham Center for Chemical Genomics, 2012).

Structures are written as SMILES. Screen size: about 360,000 compounds; about 2,800 (0.78%) were called active. Only a selection was taken, and actives are over-represented in it overall. A number with no mark means an inactive call. Cut-off read from the data, not from the text of the source: active = inhibition above about 26%; inactive = the rest.

The subject of this assay is Nicotinate-nucleotide adenylyltransferase NadD (Staphylococcus aureus N315). The assay can be described thus: S. aureus NadD enzyme activity blockers – biochemical, colorimetric, uHTS, primary screen (AID 602399). Conditions: purified NadD enzyme, colorimetric absorbance read-out; at 20 µM; stronger effect = higher value.
With `Brc1cnc(N2CCCC2)nc1N1CCCCC1`, the inhibition is -5%. Turning to `Cc1cc(C)c(OCC(=O)N(Cc2cccs2)C2CCS(=O)(=O)C2)c(C)c1` (stereo not given), the inhibition is -1.96%. For `CC(CCN1CCN=C1N(C)C)c1ccccc1` (stereo not given), the inhibition was -0.906%. For the molecule `O=C(Nc1ccc(NC(=O)c2cccs2)cc1)c1ccc2ccccc2c1`, the inhibition was 34.4% (active). As for `CSc1nsc(SC)c1NC(=O)OC1CCCCC1`, the inhibition was -1.66%. With `COC(=O)c1ccccc1NC(=O)C1CCN(C(=O)N2CCOc3ccccc32)CC1`, the inhibition was -4.87%. Next, `CC(C)Oc1c(Br)cc(Br)cc1/C=N/NC(N)=S`: 6.4%; `CCC(C)Cn1c(O)cc2nn(-c3nc4ccccc4s3)c(=O)c-2c1C` (stereo not given): 81.3% (active). Consider `CC1(C)OC(=O)C2=C(C[C@@H](C3CC3)O[C@H]2c2ccc(Cl)cc2)O1`, for which the inhibition was -7.37%. On to `COc1ccc(NC(=O)/C(C#N)=C\c2cc(OC)c(OCc3ccc(C(=O)O)cc3)cc2Br)cc1`, for which the inhibition is 30.5% (active).

On to `COc1ccc(C)cc1NC(=O)c1cc(-c2ccccc2)nc2c1cnn2C(C)C`, for which the inhibition is -10.2%. Take `Cc1ccsc1/C=N/n1c(=S)[nH]nc(C)c1=O`: the inhibition is 1.04%. As to `CCN(CC)C(=O)c1nc[nH]c1C(=O)N(C)Cc1ccccc1`, the inhibition is -5.16%. As to `Cc1cc2nc(-c3ccc(F)cc3)c(Cc3ccsc3)n2c(C)c1Br`, the inhibition was 16.1%. With `COc1ccc([N+](=O)[O-])cc1C1NN=C(c2cccc3ccccc23)S1` (stereo not given), the inhibition is 17.6%. Next, `CC(C)Oc1ccc(CCc2nnc(SCC(=O)O)n2-c2ccccc2)cc1`: -4.23%; `CC(C)(C)c1ccc(Cn2nnc3c(=O)[nH]c(C4CCCN(C(=O)c5ccco5)C4)nc32)cc1` (stereo not given): 4.55%; `O=C1N(Cc2ccc3c(c2)OCO3)c2ccccc2C1(O)c1c[nH]c2ccccc12` (stereo not given): 34.1% (active).

With `CC1CN(C(=O)c2ccccc2NS(=O)(=O)c2cccc([N+](=O)[O-])c2)CC(C)O1` (stereo not given), the inhibition is 4.4%.

For `NNC(=O)c1cccc(COCC(F)(F)C(F)F)c1`, the inhibition was 10.9%.

Take `CC(C)C[C@@H](CO)N1CCN(Cc2ccc(O)cc2)CCC1=O`: the inhibition was 4.79%. Consider `CC12CN(Cc3ccccc3)CC(C)(CN(Cc3ccccc3)C1)C2=NO`, for which the inhibition is -2.69%. On to `CCN(CC)Cc1c(C(=O)N/N=C/c2cccc(OCc3ccc(F)cc3)c2)nnn1-c1nonc1N`, for which the inhibition is 13.1%. For the molecule `Cc1cc2nc(-c3ccc(Cl)cc3)c(Cc3cccc(F)c3)n2c(C)c1Br`, the inhibition is 28.5%.

As for `Cc1oc2c(C)c3oc(=O)c(CC(=O)N[C@@H](CC(C)C)C(=O)N[C@@H](Cc4ccccc4)C(=O)O)c(C)c3cc2c1C`, the inhibition is 35.9% (active).

With `O=C(CSc1nc(C2CC2)nc2ccccc12)Nc1cccc(O)c1`, the inhibition is 4.64%. As for `Cc1cc(C(=O)NNS(=O)(=O)c2ccccc2C(F)(F)F)nn1C(C)(C)C`, the inhibition was -0.0808%. Consider `COc1ccc(S(=O)(=O)N2CCOC2CNC(=O)C(=O)NCc2ccncc2)cc1OC` (stereo not given), for which the inhibition was -7.02%. Consider `CCN(CC)c1ccc(C(=O)NNC(=O)CCc2nc3ccccc3c(=O)[nH]2)cc1`, for which the inhibition is -1.03%. Regarding `Nc1cccc(-c2cc(-c3ccccc3)nc(-c3cccc(N)c3)n2)c1`, the inhibition was 13.8%. On to `Clc1ccc(C2=CSC3=Nc4cccc5cccc(c45)N23)cc1`, for which the inhibition was 46.9% (active). For the molecule `CC1C(=O)N(Cc2cn(Cc3ccco3)nn2)CCS(=O)(=O)N1Cc1ccc(-c2cccc(CO)c2)cc1` (stereo not given), the inhibition is -3.23%. With `COC(=O)c1cc(Oc2ccc(S(=O)(=O)N3CCOCC3)cc2[N+](=O)[O-])cc(C(=O)OC)c1`, the inhibition was 1.67%. Next, `Cc1ccc(Cn2c(=N)c(S(=O)(=O)c3ccc(C)cc3)cc3c(=O)n4ccccc4nc32)cc1`: 35.5% (active). As to `O=C(CSc1nc(Nc2ccccc2)nc(N2CCOCC2)n1)Nc1cc(Cl)ccc1O`, the inhibition was 37.7% (active). Take `COC(=O)c1ccc2nc(-c3ccc(C)cc3)c(Cc3ccc(OC)cc3C)n2c1`: the inhibition was 31.6% (active). `COc1ccc(C(=O)NNc2cc(C)nc(NNC(=O)c3ccc(OC)cc3)n2)cc1`: the inhibition is 3.2%.

As for `Cc1cccc(C)c1NC(=O)C1(C)c2cccc[n+]2CC(=O)N1Cc1cccs1` (stereo not given), the inhibition is 6.36%. Take `CC(=O)c1c(C)[nH]c(C(=O)OCC(=O)Nc2sc3c(c2C#N)CCCC3)c1C`: the inhibition is 6.3%. With `Cc1cccc(N=C2NC(=O)/C(=C/c3cn(C)c4ccccc34)S2)c1`, the inhibition is 37% (active). Consider `CC(=O)NC1(c2cccc(F)c2)CCN(CC(=O)NC(C)C)CC1`, for which the inhibition is -2.5%. Next, `O=C(CC1C(=O)NCCN1CC(c1ccccc1)c1ccccc1)NCCc1cn[nH]c1` (stereo not given): 7.62%; `C/C=C/C=C/C(=O)O`: 2.73%. As to `Cc1cccc(C(=O)Nc2ccc(C(=O)/C=C/c3cccs3)cc2)c1`, the inhibition was 18.5%. As for `O=C(OCc1nnc(-c2ccccc2)o1)c1cc(=O)[nH]c2ccccc12`, the inhibition is -0.542%. For `Cc1noc(C)c1COC(=O)c1cc2ccccc2cc1O`, the inhibition is -3.66%. As for `COc1cccc(-c2nn(-c3ccccc3)cc2/C=C(\C#N)C(=O)NCCCn2ccnc2)c1`, the inhibition is 29.3% (active). For `COCCNC(=O)C(OC(=O)c1cccs1)c1ccc(F)cc1` (stereo not given), the inhibition is 2.74%. Turning to `CCNc1nc(SCCOc2ccccc2)nc(N(C)C)n1`, the inhibition was -6.51%. Turning to `NC(=O)c1ccc(NC(=O)COC(=O)c2c3c(nc4ccccc24)/C(=C\c2ccc4c(c2)OCO4)CCC3)cc1`, the inhibition was 55.2% (active). As for `Cc1cc(-c2n[nH]c(=S)n2/N=C/C(Br)=C/c2ccccc2)n[nH]1`, the inhibition was 17.3%. Next, `COC(=O)/C=C\C(=O)Nc1cccc([N+](=O)[O-])c1`: 7.18%; `COc1cc(C2CC(=O)N3CN(Cc4ccccc4)CSC3=C2C#N)ccc1OCc1ccccc1` (stereo not given): 31.4% (active); `CCCCCCN1C[C@@H](O)[C@H](n2cc(COC(=O)c3ccccc3)nn2)C[C@@H]1c1ccc(Cl)cc1`: 7%. As to `COC(=O)CCCC1=CC2=CC(=O)C(C)(OC(=O)c3cccs3)C(=O)C2=CN1c1cccc(C#N)c1` (stereo not given), the inhibition was 10.8%. Next, `FC(F)(F)C1CCCN(c2nsc3ccccc23)C1` (stereo not given): 34.7% (active). Next, `Cc1ccc(C(=O)N/N=C\c2cc(Br)c(Br)o2)cn1`: -3.68%. `Cc1csc(NC(=O)CSc2ccc(-c3ccc(F)cc3)nn2)n1`: the inhibition is 0.514%. In the case of `O=C(Nc1ccc(Br)cn1)C1CCN(S(=O)(=O)c2cccs2)CC1`, the inhibition is -7.26%. With `CCCc1nc(SCC(=O)Nc2ccccc2OC)c2c(=O)n(C)c(=O)n(C)c2n1`, the inhibition was -1.01%. Take `CCCc1c(C(=O)Nc2ccc(F)cc2)cnn1-c1ccccc1`: the inhibition was -0.321%.

Regarding `Cc1ccc(Cn2nnc3c(=O)[nH]c(C4CCN(S(=O)(=O)/C=C/c5ccccc5)CC4)nc32)cc1`, the inhibition was 31.1% (active).

Consider `Cc1cc(C)nc(Nc2n[nH]c(-c3ccccc3N)n2)n1`, for which the inhibition is -2.89%. With `CCOc1ccc(S(=O)(=O)N2CCCCC2)cc1NC(=O)CN1CCCC1c1cccs1` (stereo not given), the inhibition was 5.31%.

Take `O=C(Nc1cccc(-c2nc3ccccc3[nH]2)c1)c1ccc(C(=O)Nc2cccc(-c3nc4ccccc4[nH]3)c2)cc1`: the inhibition is 33.1% (active). Regarding `O=C(NCC(=O)N1CCN(c2ccccc2O)CC1)c1ccc2ccccc2c1`, the inhibition was 31.5% (active). Turning to `C=CCOc1cccc(C2C(C(=O)c3ccc(C)o3)=C(O)C(=O)N2CCN2CCOCC2)c1` (stereo not given), the inhibition was 6.48%.

With `CCn1c(SCC(=O)Nc2ccc(S(=O)(=O)Nc3onc(C)c3C)cc2)nnc1-c1ccccc1`, the inhibition is 7.88%. As to `Cc1ccc(N2CCN(c3ccc([N+](=O)[O-])cn3)CC2)c(C)c1`, the inhibition was 1.39%.

As for `CCOC(=O)c1ccn(S(=O)(=O)c2ccc(C)cc2)c1-c1ccccc1`, the inhibition is -0.973%. On to `CCOC(=O)[C@]12CCCC=C1N(Cc1ccc(Cl)cc1Cl)C(=O)[C@H](CC(=O)N1CCCCC1)C2`, for which the inhibition was -1.55%. Regarding `Cc1ccc(S(=O)(=O)N/N=C\c2cc3c(cc2[N+](=O)[O-])OCO3)cc1`, the inhibition is -4.98%. Turning to `Cc1ccc(Cl)c(NC(=O)CN(C)CC(=O)Nc2ccc(F)c(F)c2F)c1Cl`, the inhibition was 2.14%. Consider `Cc1c(C(=O)OC(C)C)sc(NC(=O)c2cccnc2)c1C#N`, for which the inhibition was 7.06%. Turning to `O=C(CC(NS(=O)(=O)c1ccc(Cl)cc1)c1ccco1)NC1CCCC1` (stereo not given), the inhibition is 1.19%. Turning to `C=C1c2cccc(OC)c2O[C@H](C(=O)OCC)[C@@H]1CCCCCC`, the inhibition is 52.4% (active). `Cc1ccc(Cc2cnc(NC(=O)/C(C#N)=C/c3ccc(-c4cccc([N+](=O)[O-])c4)o3)s2)cc1`: the inhibition is 51.2% (active).

Take `CC1(C)C(C=C(Cl)Cl)C1C(=O)NC(O)C(=O)c1ccccc1` (stereo not given): the inhibition is -1.25%. Turning to `Cc1ccccc1NC(=O)c1ccc(COc2ccc3c(C)cc(=O)oc3c2)cc1`, the inhibition was 1.94%.

For the molecule `COc1ccc(CCNC(=O)CN2C(=O)CCSc3ccccc32)c(OC)c1`, the inhibition was -0.893%.

Take `COc1ccc(NS(=O)(=O)c2ccc(NC(=O)C(C)(C(F)(F)F)C(F)(F)F)cc2)nn1`: the inhibition is 8.48%.

In the case of `O=C(CSc1nc2ccccc2c(=O)[nH]1)Nc1nc(-c2ccc(Br)cc2)cs1`, the inhibition was 42.3% (active). Next, `CN(C)S(=O)(=O)c1ccc(N/C=C(\[N+](=O)[O-])S(=O)(=O)c2ccccc2)cc1`: -3.76%. `CNC(=O)C1CCN(S(=O)(=O)c2c(C)noc2/C=C/c2cccc(C)c2)CC1`: the inhibition was -4.39%.

`COC(=O)c1sccc1NC(=O)CSc1ccccc1NS(=O)(=O)c1cc(Cl)ccc1Cl`: the inhibition was 8.33%.
